Bioassay records as filed in PubChem BioAssay.
Compounds with a hit are over-represented: about 3.9% of the library has one in this group of screens.
BH1578 lux ind – inducers of Vibrio cholerae quorum light production without autoinducers | V. cholerae BH1578 lux reporter, luminescence, 6 h | hit rate 0.16% among 350,000 | AID 588436 | activation, % at 18.7 µM; in the data active means activation mostly above about 9.7%, no sharp cut-off
GDH-TPI counter-1 – inhibits GDH-TPI coupling enzymes, artifact for Mtb FBA screen. GDH-TPI coupled enzyme counterscreen, NADH absorbance. inhibition, % at 4.8 µM. hit rate 1.2% among 360,000. AID 588335; in the data active means inhibition above about 30%;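 further: 0% = DMSO wells and 100% = wells lacking the enzyme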
CCHF vOTU inh – CCHFV vOTU protease inhibition | Pep-AMC fluorescence | inhibition, % at 11.5 µM | hit rate 0.55% among 370,000 | AID 651958; in the data active means inhibition above about 30%; further: 0% = vehicle wells with enzyme and 100% = no enzyme wells
Mtb FBA inh – inhibitors of M. tuberculosis fructose-bisphosphate aldolase; P9WQA3; purified M. tuberculosis FBA, fluorescence read-out; inhibition, % at 1 µM; hit rate 2.3% among 360,000; AID 588726;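 further: 0% = vehicle and 100% = reference inhibitor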
Target sequence (P9WQA3 whole entry, looked up): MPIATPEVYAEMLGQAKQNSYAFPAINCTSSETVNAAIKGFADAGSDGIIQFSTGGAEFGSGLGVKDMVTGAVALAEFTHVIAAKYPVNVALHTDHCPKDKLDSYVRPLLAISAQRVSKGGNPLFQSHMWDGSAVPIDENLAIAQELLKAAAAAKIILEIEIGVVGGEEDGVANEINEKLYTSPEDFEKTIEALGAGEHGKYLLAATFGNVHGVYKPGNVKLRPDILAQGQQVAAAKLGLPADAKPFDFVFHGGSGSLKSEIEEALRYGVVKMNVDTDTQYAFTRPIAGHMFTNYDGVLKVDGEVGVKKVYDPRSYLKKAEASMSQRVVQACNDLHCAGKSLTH
Mtb FBA inh conf – confirmation of M. tuberculosis fructose-bisphosphate aldolase inhibitors. shares compounds with Mtb FBA inh. purified M. tuberculosis FBA, fluorescence read-out. inhibition, % at 1 µM. hit rate 78% among 5,600. AID 651616;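 further: 0% = vehicle wells and 100% = reference inhibitor wells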
GDH-TPI counter-2 – counter-screen for M. tuberculosis FBA inhibitors: GDH-TPI coupled enzyme inhibition. shares compounds with Mtb FBA inh. inhibition, % at 1 µM. hit rate 81% among 5,600. AID 652141. GDH-TPI coupled enzyme counterscreen, fluorescence; in the data active means inhibition above about 10%
Active calls of the source: *; i = inactive; . = no result shown; + = active, no number. Unless noted, no stated cut-off is given here; in the data, active means inhibition above about 27%; inactive means the rest.

SMILES	BH1578 lux ind	GDH-TPI counter-1	CCHF vOTU inh	Mtb FBA inh	Mtb FBA inh conf	GDH-TPI counter-2
CCCc1nnc2n1N=C(c1ccc(OC)c(OC)c1)CS2	i	17.2	4.0	-2.3	.	.
CCCn1c(=O)[nH]c(=O)c2c1nc(-c1cccs1)n2CCOC	-0.2	14.6	-28.9	89.5*	+	167.3*
CCC(C)NC(=O)CCC(=O)Nc1ccc2nc(N3CCOCC3)cc(C)c2c1 (stereo not given)	6.2	21.7	-51.0	77.1*	2.8	-3.1
Cc1c(C(=O)N2CCCC2)sc(NC(=O)c2ccccc2)c1C#N	i	25.9	-8.8	-1.2	.	.
COCCNC(=O)c1cc(-c2ccc(-c3ccccc3)cc2)nc2ccccc12	-0.6	16.8	-44.0	107.6*	+	+
CC(=O)Nc1ccc(S(=O)(=O)Nc2ccc3ccccc3n2)cc1	-0.2	14.1	5.7	2.6	.	.
C=CCn1c(=O)n(CCOC)c(=O)c2sc3ccccc3c21	0.1	10.6	-17.5	37.5*	154.8*	164.3*
Cc1cc2[nH]c(=O)c3ccccc3n2n1	-0.2	7.7	-10.4	6.3	.	.
NC(COCc1ccccc1)c1csc(Nc2ccc(C(F)(F)F)cn2)n1 (stereo not given)	-1.2	-7.1	22.7	-0.7	.	.
NC(C(=O)O)c1cc(=O)[nH]o1 (stereo not given)	-0.7	-4.7	-6.2	1.6	.	.
COCCCn1c(C(=O)NCCN2CCOCC2)cc2c(=O)n3cccc(C)c3nc21	-1.9	7.4	-89.7	77.8*	+	160.7*
O=C(NCc1ccco1)C1CC(c2c(Cl)cccc2Cl)=NO1 (stereo not given)	i	0.5	-0.3	-0.5	.	.
Cc1ccc(O)c(C=Nc2cc(C)ccc2O)c1	2.4	-2.2	.	2.5	.	.
CCn1nc2cc(C(=O)NCCc3cccs3)ccc2c1OC	-0.9	3.6	-22.9	40.7*	+	196.3*
O=C(CN1CCN(C(=O)c2cc(C3CC3)nn2-c2ccccc2)CC1)Nc1ccc(F)cc1	i	3.1	21.7	-1.6	.	.
Nc1ccccc1C(=O)Nc1nccs1	i	6.7	-96.0	54.7*	127.8*	84.2*
COc1ccc(C2/C=C\CC(OCc3ccccc3)CC(=O)N2Cc2cccc(F)c2)cc1 (stereo not given)	-1.0	3.6	8.0	0.4	.	.
Cc1cccc2c1-c1sc(C(=O)N3CCCCC3)cc1CO2	-0.2	10.9	-28.1	42.2*	10.9	19.1*
COc1ccccc1CN1CC(C(=O)NCCc2ccccc2Cl)CCC1=O (stereo not given)	-0.2	-1.9	11.0	0.8	.	.
CC(=O)Nc1ccc(-c2cc(C(=O)O)c3ccccc3n2)cc1	-0.3	13.0	-25.4	56.0*	+	195.2*
CCCCNC(=O)c1cc2cc(CC)ccc2[nH]1	i	11.2	8.1	31.1*	79.4*	65.4*
O=C(COC(=O)C1CCN(c2ccc(C(F)(F)F)cn2)CC1)Nc1cc(F)ccc1F	i	3.6	2.7	3.1	.	.
CNc1cncc(-c2cccc(C(C)=O)c2)n1	i	17.7	11.4	-0.4	.	.
Cc1cc(=O)oc2cc(OCC(=O)N3CCC(C(=O)O)(c4ccccc4)CC3)ccc12	-0.4	12.8	4.2	27.8*	18.8	26.1*
CCCCc1cc(=O)oc2cc(C)cc(OC(C)C(=O)NC(Cc3c[nH]c4ccc(O)cc34)C(=O)O)c12 (stereo not given)	-0.5	15.7	-17.6	37.2*	131.8*	102.0*
SMILES	BH1578 lux ind	GDH-TPI counter-1	CCHF vOTU inh	Mtb FBA inh	Mtb FBA inh conf	GDH-TPI counter-2
Cc1oc2cc([N+](=O)[O-])c(O)c([N+](=O)[O-])c2c1C(=O)c1ccc(Cl)cc1	7.4	31.2*	12.7	72.0*	14.5	13.2*
CCc1cccc(Nc2c([N+](=O)[O-])cc(C(=O)N3CC(=O)Nc4ccccc43)cc2[N+](=O)[O-])c1	-0.1	16.3	-0.1	110.8*	144.7*	102.7*
CC1Cc2ccccc2N1C(=O)c1cnc2ccccn2c1=O (stereo not given)	-0.3	18.1	12.4	0.1	.	.
O=C(Cn1nnc(-c2cccs2)n1)NCc1ccco1	-0.4	0.0	-11.7	-0.7	.	.
Nc1c(Cl)cc(Cl)cc1C(=O)OCC(=O)NC1CC1	0.4	9.7	-105.6	84.2*	8.3	0.5
COc1ccc(CNC(=O)CN(C(=O)c2csnn2)c2cccc3c2CCCC3)cc1	-0.3	0.8	8.8	0.2	.	.
CCOC(=O)NC(=O)CSc1nc2ccc(C)cc2[nH]1	-0.8	10.8	-3.4	7.3	.	.
CC1(C)Cc2c(c(=S)nc(-c3ccccc3)n2Cc2cccnc2)CO1	-0.3	13.0	20.2	1.5	.	.
CCOC(=O)c1ccc(NC(=O)c2ccccc2N(C)S(=O)(=O)c2ccccc2)cc1	i	-0.4	-16.8	-1.7	.	.
CCc1cc(=O)oc2cc(C)cc(OC(C)C(=O)NCc3ccncc3)c12 (stereo not given)	-0.3	3.5	-29.0	84.1*	0.4	-4.9
c1csc(-c2nc3ccccc3[nH]2)c1	i	7.6	-6.7	47.7*	63.3*	47.1*
Nc1c2ccccc2nc2ccccc12	-0.5	5.8	-103.2	63.4*	72.5*	47.7*
CCS(=O)(=O)Nc1c(C(=O)O)[nH]c2ccccc12	-0.3	-3.4	4.7	45.9*	76.2*	63.3*
CCN(CC)CCCN(Cc1cc2cc3c(cc2[nH]c1=O)OCO3)C(=S)NCCCOC	-0.2	34.1*	-30.4	40.5*	+	173.2*
Cc1ccccc1-c1nnn(CC(=O)NC(=O)NC2CCCC2)n1	i	-4.7	16.3	0.8	.	.
O=C(CCc1nnc2ccc(NCc3ccco3)nn12)Nc1ccccn1	0.9	-13.6	18.3	0.7	.	.
S=c1[nH]c(-c2ccccc2)cn1/N=C/c1cccnc1	i	18.0	-10.9	33.8*	94.2*	84.5*
CC(=O)Nc1ccc(S(=O)(=O)Nc2nc3cc4c(cc3nc2Cl)OCCO4)cc1	-0.3	23.7	-44.5	62.3*	76.3*	70.7*
CC(=O)Nc1ccc2[nH]c(C)cc(=O)c2c1	i	7.3	-4.7	10.3	.	.
COc1cccc(-c2n[nH]nc2C2=CC(=O)CC(C)(C)C2)c1	-0.6	11.8	8.3	2.8	.	.
CC(C)c1ccc(S(=O)(=O)N2CCN(CC(O)CN3CCOCC3)CC2)cc1 (stereo not given)	-0.3	-1.3	-1.1	50.9*	81.8*	69.5*
Cc1c(OCC(=O)NCCN2CCOCC2)ccc2c3c(c(=O)oc12)CCC3	-5.3	8.6	0.7	14.7	.	.
O=C(CC1(O)C(=O)Nc2cc(Cl)cc(Cl)c21)c1ccccc1O (stereo not given)	-0.7	-7.1	-10.3	-4.2	.	.
CC12CCC(C(=O)N(NC(=O)c3cc(Cl)ccc3O)C1=O)C2(C)C (stereo not given)	0.6	5.7	-31.7	44.2*	-0.1	-7.3
CCOC(=O)CCNC(=O)N1CCCC(C(=O)c2cccc(Cl)c2)C1 (stereo not given)	i	5.4	-3.3	-1.5	.	.
CC(=O)C1=CCC(c2cccs2)N(S(=O)(=O)c2ccc(C)cc2)C1 (stereo not given)	.	.	-4.0	0.9	.	.
CCN1CCN(c2cc(C)c3cc(NC(=S)N4CCOCC4)ccc3n2)CC1	-0.7	12.9	-41.3	21.8	.	.
